The entries come from a sample that favours hits as a whole.
IDE exosite inh = displaces the probe from the exo-site of human IDE; z-score at 20 µM; 6.3% of 17,000 active; AID 1259349; P14735; purified IDE, FL-6b probe fluorescence polarization; stronger effect = lower value;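 active means z-score of -3 or lower, meaning strong loss of probe binding signal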;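 further: His-tagged human IDE residues 42-1019 made in E. coli with 30 nM FL-6b probe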
Target sequence (P14735 42-1019 limits assumed): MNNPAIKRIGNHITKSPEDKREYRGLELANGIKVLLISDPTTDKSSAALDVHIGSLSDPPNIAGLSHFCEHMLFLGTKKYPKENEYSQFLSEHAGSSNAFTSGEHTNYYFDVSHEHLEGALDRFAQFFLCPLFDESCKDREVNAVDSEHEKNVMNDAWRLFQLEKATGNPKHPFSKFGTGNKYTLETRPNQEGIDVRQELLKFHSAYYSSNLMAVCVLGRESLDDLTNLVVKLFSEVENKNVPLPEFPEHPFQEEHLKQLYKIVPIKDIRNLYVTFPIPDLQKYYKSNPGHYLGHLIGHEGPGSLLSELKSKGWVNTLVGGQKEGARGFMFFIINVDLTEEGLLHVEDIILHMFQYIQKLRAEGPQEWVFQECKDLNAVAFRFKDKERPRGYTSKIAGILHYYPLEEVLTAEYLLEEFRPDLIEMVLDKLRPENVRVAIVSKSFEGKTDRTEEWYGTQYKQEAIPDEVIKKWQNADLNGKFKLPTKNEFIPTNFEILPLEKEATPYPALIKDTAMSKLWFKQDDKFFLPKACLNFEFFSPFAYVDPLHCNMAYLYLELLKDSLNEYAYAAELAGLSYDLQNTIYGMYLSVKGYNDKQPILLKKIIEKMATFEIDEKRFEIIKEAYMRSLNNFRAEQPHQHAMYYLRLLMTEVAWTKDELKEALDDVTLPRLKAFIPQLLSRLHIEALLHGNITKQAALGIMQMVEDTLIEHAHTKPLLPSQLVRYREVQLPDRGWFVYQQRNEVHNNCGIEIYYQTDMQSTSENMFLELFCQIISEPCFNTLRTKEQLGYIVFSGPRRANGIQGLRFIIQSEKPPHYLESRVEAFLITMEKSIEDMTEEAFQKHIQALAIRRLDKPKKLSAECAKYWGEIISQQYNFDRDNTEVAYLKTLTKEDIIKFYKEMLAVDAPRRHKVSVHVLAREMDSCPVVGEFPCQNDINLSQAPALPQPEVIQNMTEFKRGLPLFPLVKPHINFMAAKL
Active calls of the source: *; ! = not confirmed by another sample.

SMILES	IDE exosite inh
O=C(CC1CC1)N1CC(=O)N2[C@H](CO)[C@@H](c3ccc(C#Cc4ccccc4)cc3)[C@H]2C1	-6.38*
Cc1cccc(-c2ccc([C@H]3[C@H]4CN(S(=O)(=O)c5ccccc5F)CCCCN4[C@H]3CO)cc2)c1	-1.65
Cc1ccccc1-c1ccc([C@H]2[C@H](CO)N3CCCCN(C(=O)Nc4ccccc4)C[C@@H]23)cc1	-3.88*
O=C(c1ccccn1)N1C[C@@H]2N[C@H](C1)C2c1ccc(-c2ccccc2F)cc1 (stereo not given in full)	-5.84*!
O=C1CN(S(=O)(=O)c2ccccc2)C[C@H]2[C@H](c3ccc(C#Cc4ccccc4)cc3)[C@@H](CO)N12	1.32
N#C[C@H]1[C@H](c2ccc(-c3ccccc3F)cc2)[C@@H](CO)N1C(=O)c1ccccn1	0.884
O=C(NC1CCCC1)N1CCCCN2[C@@H](CO)[C@@H](c3ccc(-c4ccccc4)cc3)[C@@H]2C1	-6.96*
COc1cccc(-c2ccc([C@H]3[C@H](CO)N4CCCCN(C(=O)c5ccc(F)cc5)C[C@@H]34)cc2)c1	-2.02
CN(C)C(=O)c1cccc(-c2ccc([C@H]3[C@@H](CO)N4CCCCN(CC5CCOCC5)C[C@@H]34)cc2)c1	-0.149
O=C1N[C@@H](c2ccccc2)COCc2cnnn2CC[C@@H]1Cc1ccc(C(F)(F)F)cc1	-0.299
N#C[C@H]1[C@H](c2ccc(C#Cc3ccc(F)cc3)cc2)[C@H](CO)N1C(=O)C1CCCC1	3.98
CCN1[C@@H]2Cn3c(ccc(-c4ccccc4OC)c3=O)[C@H]1[C@@H](C(=O)NCc1ccccn1)[C@@H]2CO	0.421
N#C[C@@H]1[C@H](c2ccccc2-c2ccccc2F)[C@@H](CO)N1C(=O)C1CCC1	-0.621
COCC(=O)N1[C@H](CN(C)C(=O)c2ccncc2)[C@@H](c2ccccc2)[C@@H]1CO	2.4
CO[C@@H]1CN(C)C(=O)c2cc(NC(=O)NC(C)C)ccc2OC[C@@H](C)N(C(=O)CN(C)C)C[C@H]1C	0.952
COc1ccc(C#Cc2ccc([C@@H]3[C@@H](CO)N4CCCCN(C)C[C@@H]34)cc2)cc1	0.0789
O=C(Nc1ccc(F)cc1)N1[C@@H](CO)[C@@H]2c3ccccc3NC[C@@H]21	-0.517
COc1ccccc1-c1ccc([C@@H]2[C@@H](CO)N3CCCCN(Cc4ccncc4)C[C@@H]23)cc1	-6.78*
Cn1cnc(S(=O)(=O)N2CCCCN3[C@H](C2)[C@@H](c2ccc(-c4cccc(F)c4)cc2)[C@@H]3CO)c1	0.693
OC[C@@H]1[C@H](c2ccc(-c3ccccc3)cc2)[C@H]2CN(Cc3cncnc3)CCCCN12	0.118
COc1ccccc1C#Cc1ccc([C@H]2[C@@H](C#N)N(C(=O)C3CC3)[C@H]2CO)cc1	-8.96*
O=C(c1ccc(F)cc1)N1CC(=O)N2[C@H](C1)[C@H](c1ccc(/C=C/c3ccccc3)cc1)[C@@H]2CO	-2.76
COc1ccc(-c2ccc([C@@H]3[C@@H](CO)N4C(=O)CNC[C@H]34)cc2)cc1	2.73
N#C[C@@H]1[C@H](c2ccc(C#CC3CCCCC3)cc2)[C@H](CO)N1C(=O)c1cccc(F)c1	1.83
CC(C)(O)C#Cc1ccc([C@@H]2[C@@H](CO)N3CCCCN(C(=O)c4cccnc4)C[C@@H]23)cc1	3.42
SMILES	IDE exosite inh
CN1CCCCN2[C@H](CO)[C@H](c3ccc(/C=C/c4ccccc4)cc3)[C@H]2C1	-2.99
COc1ccccc1NC(=O)N1CCCCN2[C@H](CO)[C@@H](c3ccc(C#Cc4ccccc4)cc3)[C@H]2C1	-2.74
Cc1cccc(-c2ccc([C@@H]3[C@@H](CO)N4CCCCN(S(=O)(=O)c5cccs5)C[C@@H]34)cc2)c1	-3.77*
COc1ccc2c3c(n(C)c2c1)[C@@H](CO)N(C(=O)c1ccc(F)cc1)CC31CN(CC2CCOCC2)C1	-1.07
N#C[C@H]1[C@H](c2ccccc2C2=CCCC2)[C@@H](CO)N1C(=O)C1CC1	1.41
COCC#Cc1ccc([C@H]2[C@H]3CN(C(=O)c4ccncc4)CC(=O)N3[C@H]2CO)cc1	-0.807
COc1ccccc1NC(=O)N1CC(=O)N2[C@H](C1)[C@H](c1ccc(C#CCC(C)C)cc1)[C@@H]2CO	1.76
CC(C)NC(=O)N1CCCCN2[C@H](CO)[C@H](c3ccc(C#Cc4ccccc4F)cc3)[C@@H]2C1	-6.42*
COc1ccccc1C(=O)Nc1ccc2c(c1)C(=O)N(C)C[C@H](OC)[C@H](C)CN(C(C)=O)[C@@H](C)CO2	-0.446
O=C(N[C@@H]1CC[C@H](CCNS(=O)(=O)c2ccc(F)cc2)O[C@@H]1CO)C1CCC1	3.5
CNC[C@@H]1OCCCC[C@H](C)Oc2ccc(NS(=O)(=O)c3ccc(F)cc3)cc2C(=O)N([C@H](C)CO)C[C@@H]1C	0.455
COc1ccc(C#Cc2ccc([C@@H]3[C@H](CO)N4C(=O)CN(C(=O)C5CCOCC5)C[C@@H]34)cc2)cc1	3.25
O=S(=O)(Cc1ccccc1)N1CCCCN2[C@H](C1)[C@@H](c1ccc(-c3ccccc3)cc1)[C@@H]2CO	-0.201
O=C(CN1CCOCC1)N1C[C@@H]2N[C@H](C1)C2c1ccc(-c2ccccc2)cc1 (stereo not given in full)	1.57
COCC#Cc1ccc([C@@H]2[C@H]3CN(C(=O)c4cccnc4)CC(=O)N3[C@H]2CO)cc1	0.913
N#C[C@H]1[C@H](c2ccc(-c3cccnc3)cc2)[C@H](CO)N1C(=O)C1CC1	0.0343
CCCC(=O)N1CC2(CN(Cc3nccs3)C2)c2c([nH]c3cc(OC)ccc23)[C@@H]1CO	-0.217
CO[C@@H]1CN(C)C(=O)c2cc(NC(=O)CC(F)(F)F)ccc2OC[C@H](C)N(CC2CC2)C[C@H]1C	-0.861
N#C[C@H]1[C@H](c2ccccc2-c2cccc(F)c2)[C@@H](CO)N1C(=O)C1CCCCC1	1.09
CO[C@H]1CN(C)C(=O)c2cc(NC(=O)Nc3ccccc3F)ccc2OC[C@H](C)N(CCC(F)(F)F)C[C@@H]1C	0.177
CC(=O)N(C[C@@H]1[C@@H](c2ccc(C3=CCCC3)cc2)[C@@H](CO)N1CC1CC1)C(C)C	3.65
Cc1cccc(-c2ccc([C@@H]3[C@@H](CO)N4C(=O)CN(S(=O)(=O)c5cccc(F)c5)C[C@@H]34)cc2)c1	-0.98
O=C(c1ccc(F)cc1)N1CC(=O)N2[C@@H](CO)[C@@H](c3ccc(C#CC4CC4)cc3)[C@@H]2C1	1.39
COc1ccccc1-c1ccc([C@H]2[C@H]3CN(C(=O)c4ccncc4)CCCCN3[C@H]2CO)cc1	0.953
N#C[C@H]1[C@H](c2ccc(-c3ccccc3F)cc2)[C@@H](CO)N1C(=O)C1CCC1	2.18
SMILES	IDE exosite inh
COCC(=O)N1CCCCN2[C@@H](CO)[C@@H](c3ccc(C#Cc4cccnc4)cc3)[C@@H]2C1	2.21
CN(C)CCCNC(=O)[C@H]1[C@H](CO)[C@H]2Cn3c(ccc(-c4cccnc4)c3=O)[C@@H]1N2C(=O)CC1CC1	0.337
N#C[C@@H]1[C@@H](c2ccccc2-c2ccccc2F)[C@@H](CO)N1C(=O)c1ccccn1	1.97
CN1CCCCN2[C@@H](CO)[C@H](c3ccc(C#Cc4ccccc4F)cc3)[C@@H]2C1	-4.4*
Cc1cccc(-c2ccc([C@@H]3[C@@H](CO)N4CCCCN(S(=O)(=O)c5ccccc5C)C[C@@H]34)cc2)c1	-20.3*
CCCC#Cc1ccc2c(c1)O[C@@H](CN(C)Cc1ccccn1)[C@H](C)CN([C@H](C)CO)S2(=O)=O	-1.78
